AmpC detergent = AmpC beta-lactamase inhibition with detergent present. AmpC hydrolysis of nitrocefin, absorbance 480 nm, 0.01% Triton. 370,000 compounds, 0.041% hits. P00811. Potency, µM (series often up to 114 µM), actives largely listed as inhibitors. AID 485294; note: nearly all actives have a fitted effect of over 25% in size
Target sequence (P00811 whole entry, looked up): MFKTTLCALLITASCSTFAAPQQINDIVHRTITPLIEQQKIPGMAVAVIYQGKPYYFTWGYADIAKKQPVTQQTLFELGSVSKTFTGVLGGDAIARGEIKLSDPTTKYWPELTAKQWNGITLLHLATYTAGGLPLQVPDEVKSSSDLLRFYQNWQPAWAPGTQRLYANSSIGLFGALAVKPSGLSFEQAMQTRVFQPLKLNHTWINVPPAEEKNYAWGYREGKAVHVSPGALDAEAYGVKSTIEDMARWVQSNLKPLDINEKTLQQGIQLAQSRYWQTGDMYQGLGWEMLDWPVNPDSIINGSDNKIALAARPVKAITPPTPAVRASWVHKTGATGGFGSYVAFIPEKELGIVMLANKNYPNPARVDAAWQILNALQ
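AmpC (5.3 nM in the dispensed reagent) in 20 mM phosphate pH 7.0 with 0.01% (detergent screen) or 0.0001% Triton X-100 was preincubated with compounds for 15 min at room temperature. Nitrocefin was then added from an 800 uM solution, and hydrolysis was followed at 480 nm.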
Sm TGR inh = inhibitors of Schistosoma mansoni thioredoxin glutathione reductase. purified TGR, DTNB reduction, TNB absorbance 405 nm. Potency, µM (highest dose often 114 µM), most hits filed as inhibitors. 360,000 compounds, 3% hits. AID 485364; note: nearly all actives have a fitted effect of over 60% in size
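First, TGR (20 nM dispensed) and NADPH were mixed with compound. Second, a 15 min room-temperature incubation followed. Third, further NADPH and then DTNB were added to start the reaction. Finally, TNB absorbance was monitored kinetically.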
Pf growth 48h = inhibits P. falciparum growth in the first generation, 48 h; P. falciparum luciferase growth in erythrocytes, 48 h; Potency, µM (titrated, usually from 28.7 µM), actives largely listed as inhibitors; 310,000 compounds, 5.9% hits
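Luminescence readout; reporter = integrated firefly luciferase in P. falciparum. RBC culture at 2% hematocrit, 0.1% parasitemia final, 37 C/5% CO2; decreased signal taken as growth inhibition.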
AmpC inh no detg = inhibitors of E. coli AmpC beta-lactamase without detergent; AmpC nitrocefin hydrolysis, absorbance 480 nm, 0.0001% Triton; Potency, µM (doses to about 57.1 µM), usual class: inhibitors; 330,000 compounds, 0.52% hits; note: nearly all actives have a fitted effect of over 20% in size
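20 mM phosphate pH 7.0 + 0.01% (detergent screen) or 0.0001% Triton X-100; 5.3 nM AmpC reagent; cpd preinc 15 min RT; nitrocefin (800 uM stock) to start; A480 q20 s × 4 min; Activity was normalised to no-enzyme and no-compound control wells.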
Pf growth 96h = P. falciparum growth inhibition at 96 hour, primary screen for plastid delayed-death inhibitors; P. falciparum luciferase reporter growth, 96 h; Potency, µM (series often up to 28.7 µM), hits mostly inhibitors; 320,000 compounds, 6.9% hits
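Luminescence readout: decreased luciferase signal marks inhibited growth of reporter-expressing P. falciparum in infected red cells (2% hematocrit, 0.05% parasitemia final), exposed to compound two generations (96 h, 37 C, 5% CO2).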
SARS PLP yeast = blocks SARS-CoV papain-like protease in a yeast assay; S. cerevisiae expressing SARS-CoV PLpro, growth rescue; Potency, µM (series often up to 32.9 µM), most hits filed as activators; 330,000 compounds, 0.19% hits; AID 485353; calls by dose curve; note: nearly all actives have a fitted effect of over 55% in size
Numbers stand for hits; . = inactive; ? = inconclusive; / = not tested or not shown; [ ] = remark or other dose. Shown are actives, neighbours in structure and some others; about 12% of the full set was active somewhere. Unless noted, calls come from the whole dose curve; as a rule, active = well fitted curve in the direction sought with a large enough effect; inconclusive = small, poorly fitted or top-dose-only effect, or another doubt; inactive = no such curve, though single readings can be large; an effect the other way counts as inactive or inconclusive.

SMILES	AmpC detergent	Sm TGR inh	Pf growth 48h	AmpC inh no detg	Pf growth 96h	SARS PLP yeast
Cc1cccc(NC(=O)/C=C/c2ccc([N+](=O)[O-])s2)c1	.	.	?	.	2.6µM	.
CC(=O)N/C(=C/C(C)C)c1ccccc1	.	.	.	.	.	.
CCC(c1nnnn1Cc1ccco1)N(Cc1ccccc1OC)Cc1cc2cc(C)ccc2[nH]c1=O (stereo not drawn)	.	.	1.5µM	.	?	.
COc1ccc(Nc2cc(C)nc(NCc3ccccc3)n2)cc1	.	.	0.47µM	.	1.7µM	.
COC(=O)c1cc2occc2n1Cc1ccc(F)cc1Cl	.	.	/	/	/	/
CCc1ccc(NC(=O)CSc2nc(=O)n(CCCN3CCOCC3)c3c2CCCC3)cc1	.	.	9.3µM	.	?	.
COC(=O)c1ccc(-c2ccc(C(c3c(C)[nH][nH]c3=O)c3c(C)[nH][nH]c3=O)o2)cc1	?	8.91µM	.	.	.	.
CC(C)N(C)Cc1cn(C)nc1-c1ccc(Oc2ccccc2)cc1	.	.	.	.	5.22µM	.
COc1ccccc1NCC(=O)NC(=O)NC1CCCCC1	/	/	/	.	/	?
COc1cc(C#Cc2c(-c3cncn3C)n(C)c3ccc(-c4cnc(OC)nc4)cc23)cc(OC)c1	.	?	?	.	2.6µM	.
C=CCn1c(CSc2nnc(-c3ccccc3)n2C)n[nH]c1=S	.	.	?	.	.	.
COc1ccc(-n2c(Cc3cccn3C)nnc2SCC(=O)NCc2ccccc2Cl)cc1	?	.	9.28µM	.	11.7µM	.
O=C1/C(=C\c2ccccc2)SC(=S)N1CCC(=O)N1CCCCC1CCO (stereo not drawn)	.	.	?	.	?	.
CCN(CC)CCNC(=O)c1ccc(NC(=O)c2ccc(C(=O)c3ccccc3)cc2)cc1	.	.	5.9µM	.	10µM	.
Cc1c(Cl)cccc1NC(=O)C(C)N(c1ccccc1)S(C)(=O)=O (stereo not drawn)	.	.	/	/	/	/
COCCN(CC(=O)Nc1ccccc1C(F)(F)F)C(=O)/C=C/c1ccc2ccccc2n1	.	.	?	.	15µM	.
Cc1ccc(S(=O)(=O)N2CCC(C(=O)OC(C)C(=O)NC3CCCCC3C)CC2)cc1 (stereo not drawn)	.	.	.	.	?	.
Cc1ccc(Cl)c2c1NC(=O)C2(O)CC(=O)c1ccccc1O (stereo not drawn)	.	.	.	.	9.3µM	.
CCC(SC1=NCCS1)C(=O)Nc1nnc(-c2ccccc2OC)s1 (stereo not drawn)	.	.	.	10µM	.	.
Cc1cccc(C)c1NC(=O)CN(C)C(=O)c1cccc(S(=O)(=O)N2CCN(c3ccccc3)CC2)c1	.	.	.	.	?	.
O=C1CN(c2nc3nonc3nc2N2CCCCC2)CCN1	.	.	.	.	?	.
COc1cc(C(=O)N/N=C/c2ccc(OC(=O)c3ccccc3)c(OC)c2)ccc1O	.	.	.	.	9.3µM	.
Cc1ccc(C)c(Cn2c(SCC(=O)N(C)Cc3ccccc3)nc3ccccc32)c1	.	.	/	/	/	/
O=c1ccc2c(o1)/C(=C/C=C(Cl)Cl)CCC2	.	22µM	.	.	?	.
C=C(C)COc1ccc(-c2[nH]ncc2-c2ccc(Br)cc2)c(O)c1	.	.	3.7µM	.	1.7µM	.
SMILES	AmpC detergent	Sm TGR inh	Pf growth 48h	AmpC inh no detg	Pf growth 96h	SARS PLP yeast
Cc1ccc(N2CC(C(=O)Nc3ccc(N(C)C)cc3)CC2=O)cc1C (stereo not drawn)	.	.	.	.	8.28µM	.
COc1cccc(NC(=O)[C@H](CC(C)C)NC(=O)N2CCn3c2nc2ccccc23)c1	.	.	?	.	5.9µM	.
Cn1cccc1C(C(=O)NC1CCCCC1)N(C(=O)Cc1cccs1)c1ccc2c(c1)OCO2 (stereo not drawn)	.	.	?	.	?	.
C=CCn1c(OCc2ccccc2)n[nH]c1=S	.	.	.[0.00184 µM]	.	?	.
COc1ccccc1-c1noc(-c2ccc(NCc3cccnc3)c([N+](=O)[O-])c2)n1	.	.	/	/	/	/
CC(NC(=O)CNC(=O)c1cccs1)c1cccc(C(F)(F)F)c1 (stereo not drawn)	/	/	/	.	/	/
CCc1ccc(NC(=O)CSc2nc(=O)n(Cc3ccco3)c3c2CCC3)cc1	.	45µM	/	/	/	/
CCOc1ccc(NC(=O)CSC2=Nc3ccccc3C3=NC(CC(=O)NCc4cccs4)C(=O)N23)cc1 (stereo not drawn)	.	.	/	/	/	/
O=C(NC1CCN(S(=O)(=O)c2ccc(F)cc2)CC1)c1ccc(F)cc1	.	.	.	.	12µM	.
Clc1nc(CN2CCOCC2)nc2sc3c(c12)CCC3	.	.	.	.	.	.
CC(=O)Nc1ccccc1	/	/	.	.	?	.
CC(C)c1ccc(-n2c(-c3ccccc3)c[n+]3c2CCc2ccccc2-3)cc1	.	.	1µM	.[11.4 µM]	0.83µM	.
COC(=O)c1c(NC(=O)C2CCCCC2)sc2c1CCN(C(C)C)C2	.	.	?	.	?	.
CC1CCCCN1CCCNC(=O)C1CCCN(c2ncnc3c2nc2n3CCCCC2)C1 (stereo not drawn)	.	.	?	.	?	.
Clc1ccc(-c2nnc(CNC3CC3)o2)cc1	.	.	.	.	.	.
COc1ccccc1Nc1nc(-c2ccc3c(c2)NC(=O)CO3)cs1	.	.	.	.	.	.
CCOc1ccc(-c2ncncc2-c2ccccc2OC)c(O)c1	.	.	2.94µM	.	?	.
CCOc1ccc(-c2nc(CSCC(=O)NC3CC3)c(C)o2)cc1	.	.	13.1µM	.	.	.
Cc1c(-c2nnc(-c3ccc(C(F)(F)F)cc3)o2)cnn1-c1ccccc1	.	.	/	.	.	.
O=C(NCCC1CCCCN1S(=O)(=O)c1ccccc1)C(=O)NCc1ccc(F)cc1 (stereo not drawn)	.	.	10µM	.	?	.
CCOC(=O)c1ccccc1NC(=O)c1sc2ncn(Cc3cccc(F)c3)c(=O)c2c1C	.	.	/	/	/	/
CCOc1c(Br)ccc2c1sc1nc[nH]c(=O)c12	.	.	.	.	9.3µM	.
CC(C)c1ccc(NC(=O)CSc2nc(=O)n(Cc3ccccn3)c3c2CCC3)cc1	.	.	/	/	/	/
CCc1ccc(NC(=O)Cc2c(C(=O)O)n(C)c3ccccc23)cc1	.	.	.	.	.	.
Cc1ccc2onc(CC(=O)N3CCN(c4cc(Cl)ccc4C)CC3)c2c1	.	.	/	/	/	/
COc1ccc2nc(NC(=O)c3ccc(S(=O)(=O)N4CCC(C)CC4)cc3)sc2c1	.	.	/	/	/	/
CN1Cc2sc(NC(=S)NC(=O)c3ccccc3)c(C#N)c2CC1(C)C	.	32µM	.	.	.	.
CC(=O)Nc1ccc(S(=O)(=O)N(Cc2ccco2)CC2CCCO2)cc1 (stereo not drawn)	?	25µM	.	.	.	.
Cc1ccc(C2CC(=O)NC(SCc3ccccc3)=C2C#N)o1 (stereo not drawn)	.	?	?	.	?	.

Screening results from PubChem.
